Assay outcomes as filed in PubChem BioAssay.
A selection: hits, their analogues and other compounds. The true share with any hit is near 5.4%.
LASV entry inh – inhibitors of Lassa virus binding or cell entry | Lassa virus pseudotype entry inhibition, cell reporter | Potency, µM (top dose mostly 37.9 µM), for the others: at the highest dose activity change, negative = inhibition, actives largely listed as inhibitors | hit rate 1.2% among 300,000 | AID 540256; calls by dose curve; tested in HEK293 cells; note: nearly all actives have a fitted effect of over 50% in size
VACV Venus inh – inhibitors of vaccinia virus (Venus reporter); Vaccinia virus Venus reporter expression, fluorescence; Potency, µM (highest dose often 36.5 µM), without a hit: top-dose activity change, negative = inhibition, hits mostly inhibitors; hit rate 0.46% among 330,000; calls by dose curve; tested in A549 cells; note: nearly all actives have a fitted effect of over 30% in size
Sm TGR block – S. mansoni TGR enzyme inhibition; Q962Y6; purified TGR, DTNB reduction, TNB absorbance 405 nm; Potency, µM (top dose mostly 114 µM), for the others: at the highest dose activity change, negative = inhibition, usual class: inhibitors; hit rate 3% among 360,000; AID 485364; active = well fitted inhibition curve with a large enough effect; inconclusive = small, poorly fitted or top-dose-only effect; inactive = no such curve, though single readings can be large or run the other way; note: nearly all actives have a fitted effect of over 60% in size
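Kinetic colorimetric format: TGR-catalysed, NADPH-driven DTNB reduction monitored via TNB absorbance. Enzyme dispensed at 20 nM; compound exposure 15 min at room temperature before reaction start.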
Vaccinia mCherry – inhibitors of vaccinia virus infection (mCherry reporter signal); Vaccinia virus mCherry reporter infection, fluorescence; hit rate 0.63% among 310,000; AID 720579; Potency, µM (highest dose often 36.5 µM), for inactives: at the highest dose activity change, negative = inhibition, most hits filed as inhibitors; calls by dose curve; tested in A549 cells; note: nearly all actives have a fitted effect of over 35% in size
FMDV antiviral – foot and mouth disease virus antiviral activity | hit rate 1.2% among 410,000 | Potency, µM (series often up to 57.9 µM), without a hit: at the top dose activity change, negative = inhibition, most hits filed as inhibitors | FMDV antiviral cell-based qHTS; calls by dose curve; tested in HEK293T cells; note: read-out not given here; nearly all actives have a fitted effect of over 45% in size
MARV entry inh – Marburg virus entry inhibition | Marburg virus pseudotyped entry inhibition, cell reporter | Potency, µM (highest dose often 37.8 µM), for inactives: at the top dose activity change, negative = inhibition, hits mostly inhibitors | hit rate 1.8% among 300,000 | AID 540276; calls by dose curve; tested in HEK293 cells
Active calls of the source: *; i = inactive; ? = inconclusive; · = no result shown; [ ] = another dose, or the depositor's remark. % is set by controls: 0 for no effect and ±100 for the full control effect; potency is the fitted concentration of half-maximal effect.

SMILES	LASV entry inh	VACV Venus inh	Sm TGR block	Vaccinia mCherry	FMDV antiviral	MARV entry inh
CCC1CN(CCNC(=O)c2scc3c2OCCO3)Cc2cc(OC)ccc2O1 (centres undefined)	·	-1%	·	-11%	27%	·
COc1nsnc1NS(=O)(=O)c1ccc(NC(=S)NC(=O)c2cccnc2)cc1	-3%	-2%	·	-14%	31%	24%[46.1 µM]
CC(C)(C)OC(=O)N1CCC(C(=O)Nc2cccc(C(=O)NCCCCc3ccccc3)c2)CC1	·	-9%	·	-1%	18µM*	·
CN=C1CC(SC)=C1c1ccc(C)cc1	?	-12%	-18%	-18%	32µM*	-23%
COC(=O)c1[nH]c2ccc(F)cc2c1NC(=O)CCN1CCN(Cc2ccc3c(c2)OCO3)CC1	-15%	?	-26%	-15%	?	-1%
COc1ccc(NC(=O)C(NC(=O)C2CCC(C)CC2)C(C)C)cc1 (centres undefined)	4%[46.1 µM]	-6%	-4%	-8%	12%	-4%[46.1 µM]
COCCN(C(=O)Cc1cccs1)C(C(=O)NCc1ccc(OC)cc1)c1ccc(OC)cc1 (centres undefined)	?	0%	-4%	-10%	·	0%
COc1ccc(/C(O)=C/C(=O)C(=O)NNC(=O)c2ccccc2)cc1	1%[46.1 µM]	-12%	14µM*	-14%	12%	17%[46.1 µM]
COc1ccc(S(=O)(=O)N2CCCN(C)CC2)cc1	-15%[46.1 µM]	-25%	40µM*	-2%	-4%	0%[46.1 µM]
Cc1c(/C=C(\C#N)C(=O)Nc2cccc(Cl)c2)c2ccccc2n1Cc1ccccc1	-14%[46.1 µM]	11%	3%	-20%	?	·
Cc1cnc(SCc2ccccn2)nc1C1CCCN(C(=O)c2coc3c2C(=O)CCC3)C1 (centres undefined)	·	-20%	·	-24%	-7%	·
Cc1cccc(CSc2nc3c(c(-c4cccs4)c2C#N)CN(C)CC3)c1	?	-7%	-29%	-3%	-16%	?
COC(=O)c1c(NC(=O)c2ccc(OC(C)C)cc2)sc2c1CC(C)(C)NC2(C)C	·	18µM*	7%	?	-11%	·
CCc1nn2c(-c3ccco3)ccnc2c1-c1ccc(F)cc1	?	-6%	-2%	-5%	57%	-26%[46.1 µM]
CCOc1ccc(CCNC(=O)CS(=O)Cc2nc(-c3ccc(C)cc3)oc2C)cc1 (centres undefined)	·	·	22µM*	·	-11%	·
Cc1cc(C)nc(NC(=NCc2ccc3c(c2)OCO3)NC(=O)Nc2ccccc2)n1	-16%	·	1.4µM*	·	-13%	?
Cc1c(C(=O)NCc2ccc3c(c2)OCO3)oc2ccc(S(=O)(=O)N3CCC(C)CC3)cc12	?	·	-6%	·	?	?
Cc1ccc(CNC(=O)/C=C/c2ccc(Br)o2)cc1	?	0%	8.9µM*	-7%	9%	10%
O=C(NC(=S)Nc1ccccc1Cl)C1CC1	·	·	45µM*	·	10%	·
Cc1ccccc1OCC(=O)Nc1cccc(C(=O)O)c1	0.89µM*	0%	2%	3%	4µM*	?
Nc1c(C(=O)Nc2ccc(Cl)c(C(=O)O)c2)sc2nc3c(cc12)CCCC3	?	-13%	-23%	-11%	0%	-15%
CC(C)NC(=O)c1sc2ncccc2c1-n1cccc1	?	7%	1%	-9%	21%	·
COc1ccc(S(=O)(=O)NCCSCc2ccco2)cc1C	-2%	-3%	·	-13%	·	-19%
C=CC(C)(C)c1c(O)c(CC=C(C)C)c(O)c2c(=O)c3ccc(O)c(O)c3oc12	·	?	·	8.9µM*	?	·
COc1cc(NC(=S)NC(=O)c2cccs2)ccc1NC(=O)C(C)C	·	·	18µM*	·	30%	·
SMILES	LASV entry inh	VACV Venus inh	Sm TGR block	Vaccinia mCherry	FMDV antiviral	MARV entry inh
O=C(COC(=O)c1ccc(Cl)cc1)NCC1CCCCC1	7%	1%	·	-12%	-5%	-1%
COc1ccc(CNC(=O)Cn2c(=O)oc3cc(S(=O)(=O)N4CCC(C)CC4)ccc32)cc1	?	-9%	-3%	-11%	-14%	7.1µM*
O=C1C=CC(=O)C(CNc2ccc(C(=O)OCc3ccccc3)cc2)=C1	11µM*	?	·	?	0%	?
COc1ccc(-c2noc(N3CCC(C(=O)N4CCN(c5ccccc5F)CC4)CC3)n2)cc1	-11%[46.1 µM]	-23%	-11%	-29%	11µM*	·
COc1ccc(C2=Nc3ccccc3NC(c3cccs3)=N2)cc1	8%[46.1 µM]	-13%	-5%	-8%	-2%	20µM*
Nc1nc(NCc2ccco2)nc(N2CCCCC2)c1[N+](=O)[O-]	1%	-21%	-10%	-20%	-22%	10µM*
N#Cc1ccc(NC(=O)C2=COCCO2)cc1	·	·	89µM*	·	48%	·
C/C=C(/C)C(=O)OC1c2c(ccc3ccc(=O)oc23)OC(C)(C)C1OC(=O)/C(C)=C\C (centres undefined)	·	-12%	-27%	-5%	28µM*	·
Cc1nc(Sc2ccccc2)c(C#N)c(C)c1[N+](=O)[O-]	-20%	-16%	-19%	?	?	-9%[46.1 µM]
O=C(O)c1cccc(COc2ccc3c(c2)CCC3)c1	0.37µM*	7%	13%	-15%	2.8µM*	?
Cc1ccc(C)c(N2CCN(C(=O)C3CCN(c4nc(-c5ccc(C(C)C)cc5)no4)CC3)CC2)c1	?	-15%[7.34 µM]	3%	-8%[7.34 µM]	?	·
Nc1c(C(=O)N/N=C/c2cccnc2)oc2nc(-c3ccccc3)cc(-c3ccco3)c12	-8%	16%	?	?	-13%	-21%[46.1 µM]
CC(CNC(=O)C1CCN(Cc2cc3ccccc3n2Cc2ccccc2)CC1)c1ccccc1 (centres undefined)	?	-9%	11%	-19%	?	·
COc1ccccc1/C=C/CN1CCN(Cc2ccc(C)o2)C(CCO)C1 (centres undefined)	-1%[46.1 µM]	-18%	45µM*	-18%	-14%	?
Cc1cccc(NC(=O)Cn2c(=O)n(CCCCCC(=O)NCc3ccc4c(c3)OCO4)c(=O)c3sccc32)c1	3%[46.1 µM]	-2%	45%	-8%	-4%	?
CC(=O)OC(C)(C)/C=C/C(=O)C(C)(O)C1C(O)CC2(C)C3CC=C4C(CC(O)C(=O)C4(C)C)C3(C)C(=O)CC12C (centres undefined)	0.13µM*	40µM*	·	?	32µM*	?
Cc1ccc(NC(=S)NC(=O)C2CC2)cc1Cl	·	·	?	·	32%	·
c1ccc(-c2ccc(C3=Nn4c(Cn5nnc6ccccc65)nnc4SC3)cc2)cc1	11µM*	-23%	2%	·	?	?
CCOC(=O)CCc1ccc(NC(=O)/C=C/c2ccc([N+](=O)[O-])o2)cc1	7.1µM*	13µM*	·	?	25µM*	?
Cc1ccccc1C(=O)N1CCc2cc(-c3nc(NC(=O)Cc4ccc5c(c4)OCO5)sc3C)ccc21	?	·	0%	·	?	3%
CCOc1cc(CNc2ccc3c(c2)OCCO3)cc(Br)c1OCC	-22%	?	-11%	?	32µM*	?
O=C(Nc1c(F)c(F)c(F)c(F)c1F)OC[C@@H]1CSCCS(=O)(=O)N1	5%[46.1 µM]	·	·	·	·	·
O=C1CC(c2ccc(Cl)c([N+](=O)[O-])c2)c2ccc3ccccc3c2N1 (centres undefined)	?	?	-5%	11µM*	?	?
O=C1N(Cc2cccnc2)C[C@@H]2C[C@@H](c3ccc4nonc4c3)N3CCC[C@@]123	·	2%	28µM*	i	11%	·
